# Tests used:
# Experiment in all cases: DAPPL (digital affinity profiling via proximity ligation, sequencing); 10 mM Tris-HCl pH 7.5, 50 mM NaCl, 1 mM DTT, 4% glycerol, room temperature, 30 min; GST-TFs on glutathione beads, 16-mer random dsDNA library, 0.1% formaldehyde crosslink after washing; high values mean tight binding
# [1] = biological target: T1, FLI1 (Homo sapiens, UniProt Q01543 1-452); details: protein: recombinant; tags: N-terminal GST; dsDNA, one strand shown
# T1 sequence: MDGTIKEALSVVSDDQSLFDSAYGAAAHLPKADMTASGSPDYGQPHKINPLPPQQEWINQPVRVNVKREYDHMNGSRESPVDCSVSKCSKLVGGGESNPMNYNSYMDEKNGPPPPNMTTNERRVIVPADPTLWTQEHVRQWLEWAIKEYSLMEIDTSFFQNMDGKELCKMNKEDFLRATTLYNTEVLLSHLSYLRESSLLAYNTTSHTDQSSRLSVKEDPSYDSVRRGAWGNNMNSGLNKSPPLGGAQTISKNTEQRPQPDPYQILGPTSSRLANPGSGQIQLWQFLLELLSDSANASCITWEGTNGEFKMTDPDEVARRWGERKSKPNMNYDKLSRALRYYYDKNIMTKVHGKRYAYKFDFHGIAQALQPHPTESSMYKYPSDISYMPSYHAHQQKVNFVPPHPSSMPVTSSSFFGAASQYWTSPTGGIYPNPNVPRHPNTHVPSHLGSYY
# In short: (§1)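 Human transcription factors fused to GST were expressed in yeast, captured on glutathione beads, given DNA barcodes and pooled with a GST-only negative control. Pools were incubated with 200 nmole of a 16-mer random double-stranded DNA library in Tris/NaCl/DTT/glycerol buffer at room temperature for 30 min. They were then washed, crosslinked with 0.1% formaldehyde, proximity-ligated (BsaI/T4 ligase, 1 h, 37 °C), PCR-amplified and sequenced on an Illumina NextSeq500. Binding signal is each 6-mer's read frequency for a factor divided by its frequency for the GST control.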
# [2] = biological target: T2, ELK1 (Homo sapiens, UniProt P19419 1-428); details: protein: recombinant; tags: N-terminal GST; dsDNA, one strand shown
# T2 sequence: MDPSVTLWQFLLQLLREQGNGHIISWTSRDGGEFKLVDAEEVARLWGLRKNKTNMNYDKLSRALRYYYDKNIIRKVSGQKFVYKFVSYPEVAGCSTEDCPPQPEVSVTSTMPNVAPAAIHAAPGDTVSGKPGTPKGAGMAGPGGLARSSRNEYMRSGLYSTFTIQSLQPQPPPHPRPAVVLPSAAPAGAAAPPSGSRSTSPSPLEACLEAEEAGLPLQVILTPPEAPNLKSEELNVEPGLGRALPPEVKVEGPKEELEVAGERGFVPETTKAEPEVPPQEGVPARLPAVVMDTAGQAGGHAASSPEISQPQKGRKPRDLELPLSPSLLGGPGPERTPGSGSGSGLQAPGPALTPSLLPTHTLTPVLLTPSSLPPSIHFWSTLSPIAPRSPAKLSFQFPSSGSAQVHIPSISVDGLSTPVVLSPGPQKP
# In short: as §1
# [3] = biological target: T3, GABPA (Homo sapiens, UniProt Q06546 1-454); details: protein: recombinant; tags: N-terminal GST; dsDNA, one strand shown
# T3 sequence: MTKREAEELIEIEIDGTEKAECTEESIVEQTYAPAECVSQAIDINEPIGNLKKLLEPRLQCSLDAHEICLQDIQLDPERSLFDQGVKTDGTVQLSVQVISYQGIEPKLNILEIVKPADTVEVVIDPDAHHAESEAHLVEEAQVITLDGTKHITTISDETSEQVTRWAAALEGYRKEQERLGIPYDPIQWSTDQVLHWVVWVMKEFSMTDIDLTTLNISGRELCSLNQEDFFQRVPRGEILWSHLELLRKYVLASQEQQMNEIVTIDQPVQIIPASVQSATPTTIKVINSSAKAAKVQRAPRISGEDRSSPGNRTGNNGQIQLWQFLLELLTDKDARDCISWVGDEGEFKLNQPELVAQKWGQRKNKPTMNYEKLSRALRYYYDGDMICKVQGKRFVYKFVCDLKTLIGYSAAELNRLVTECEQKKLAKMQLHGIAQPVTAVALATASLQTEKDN
# In short: as §1
# [4] = biological target: T4, ERG (Homo sapiens, UniProt P11308 1-479); details: protein: recombinant; tags: N-terminal GST; dsDNA, one strand shown
# T4 sequence: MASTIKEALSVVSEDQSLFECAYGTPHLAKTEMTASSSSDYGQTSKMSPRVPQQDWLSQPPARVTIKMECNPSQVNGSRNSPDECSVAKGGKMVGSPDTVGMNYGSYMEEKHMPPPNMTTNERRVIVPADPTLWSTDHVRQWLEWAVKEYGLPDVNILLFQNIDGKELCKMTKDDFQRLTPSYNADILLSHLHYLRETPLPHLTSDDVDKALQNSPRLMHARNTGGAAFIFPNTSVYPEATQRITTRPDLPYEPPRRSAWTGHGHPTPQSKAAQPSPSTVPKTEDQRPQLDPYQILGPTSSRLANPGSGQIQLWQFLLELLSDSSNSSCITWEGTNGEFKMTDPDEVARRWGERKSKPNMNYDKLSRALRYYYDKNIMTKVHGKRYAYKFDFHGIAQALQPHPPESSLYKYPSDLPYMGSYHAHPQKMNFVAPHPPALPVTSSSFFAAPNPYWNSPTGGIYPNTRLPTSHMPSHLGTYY
# In short: as §1
# [5] = biological target: ELF1 (Homo sapiens, UniProt P32519 1-619); details: protein: recombinant; tags: N-terminal GST; dsDNA, one strand shown
# Sequence of ELF1 (P32519 whole entry): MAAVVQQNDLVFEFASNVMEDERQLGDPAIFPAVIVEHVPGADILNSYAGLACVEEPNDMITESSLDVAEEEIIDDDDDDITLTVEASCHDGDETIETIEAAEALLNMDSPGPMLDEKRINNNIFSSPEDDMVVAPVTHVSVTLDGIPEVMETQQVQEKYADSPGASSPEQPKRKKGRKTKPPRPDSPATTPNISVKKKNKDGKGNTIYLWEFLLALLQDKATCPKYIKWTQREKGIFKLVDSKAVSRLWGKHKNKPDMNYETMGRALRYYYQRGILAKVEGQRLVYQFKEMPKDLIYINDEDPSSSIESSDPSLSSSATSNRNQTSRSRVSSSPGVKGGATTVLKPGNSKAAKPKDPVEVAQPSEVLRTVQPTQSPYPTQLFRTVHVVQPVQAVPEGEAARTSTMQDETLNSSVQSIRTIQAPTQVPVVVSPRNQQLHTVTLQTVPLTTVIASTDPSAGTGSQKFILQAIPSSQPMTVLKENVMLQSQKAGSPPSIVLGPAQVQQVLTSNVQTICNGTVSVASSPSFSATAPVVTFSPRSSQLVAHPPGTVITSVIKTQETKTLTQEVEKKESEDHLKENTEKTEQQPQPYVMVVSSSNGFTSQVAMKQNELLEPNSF
# In short: as §1
# [6] = biological target: T5, EHF (Homo sapiens, UniProt Q9NZC4 1-300); details: protein: recombinant; tags: N-terminal GST; dsDNA, one strand shown
# T5 sequence: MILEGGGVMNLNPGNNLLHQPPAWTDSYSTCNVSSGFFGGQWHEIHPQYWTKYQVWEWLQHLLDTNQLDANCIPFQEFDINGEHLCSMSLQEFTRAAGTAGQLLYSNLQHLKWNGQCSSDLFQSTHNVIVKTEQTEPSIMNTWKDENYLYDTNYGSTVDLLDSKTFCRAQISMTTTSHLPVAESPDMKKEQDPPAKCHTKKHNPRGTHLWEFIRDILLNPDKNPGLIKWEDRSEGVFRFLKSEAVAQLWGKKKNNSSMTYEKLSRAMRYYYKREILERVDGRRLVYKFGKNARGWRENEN
# In short: as §1
# [7] = biological target: SPI1 (Homo sapiens, UniProt P17947 1-270); details: protein: recombinant; tags: N-terminal GST; dsDNA, one strand shown
# In short: as §1
# [8] = biological target: SPIB (Homo sapiens, UniProt Q01892 1-262); details: protein: recombinant; tags: N-terminal GST; dsDNA, one strand shown
# Sequence of SPIB (Q01892 whole entry): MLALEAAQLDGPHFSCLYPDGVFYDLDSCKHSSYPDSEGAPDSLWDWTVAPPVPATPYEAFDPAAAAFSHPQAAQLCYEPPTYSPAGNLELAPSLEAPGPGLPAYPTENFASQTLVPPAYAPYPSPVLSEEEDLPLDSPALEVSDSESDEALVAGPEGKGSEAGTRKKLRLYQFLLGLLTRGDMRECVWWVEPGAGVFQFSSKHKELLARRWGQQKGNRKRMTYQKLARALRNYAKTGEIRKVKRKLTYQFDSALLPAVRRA
# In short: as §1
# [9] = biological target: T6, ELK3 (Homo sapiens, UniProt P41970 1-407); details: protein: recombinant; tags: N-terminal GST; dsDNA, one strand shown
# T6 sequence: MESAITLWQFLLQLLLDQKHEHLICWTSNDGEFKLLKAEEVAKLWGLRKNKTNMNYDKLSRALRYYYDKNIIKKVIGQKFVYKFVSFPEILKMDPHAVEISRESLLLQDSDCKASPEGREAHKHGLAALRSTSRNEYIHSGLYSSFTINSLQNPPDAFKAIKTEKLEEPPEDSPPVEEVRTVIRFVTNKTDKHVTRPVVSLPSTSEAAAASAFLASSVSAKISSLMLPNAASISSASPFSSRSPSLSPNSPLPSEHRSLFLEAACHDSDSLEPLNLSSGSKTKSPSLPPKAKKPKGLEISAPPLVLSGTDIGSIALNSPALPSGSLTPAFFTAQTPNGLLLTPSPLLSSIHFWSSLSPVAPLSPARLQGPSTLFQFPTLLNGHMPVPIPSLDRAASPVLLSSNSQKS
# In short: as §1
# [10] = biological target: T7, FEV (Homo sapiens, UniProt Q99581 1-238); details: protein: recombinant; tags: N-terminal GST; dsDNA, one strand shown
# T7 sequence: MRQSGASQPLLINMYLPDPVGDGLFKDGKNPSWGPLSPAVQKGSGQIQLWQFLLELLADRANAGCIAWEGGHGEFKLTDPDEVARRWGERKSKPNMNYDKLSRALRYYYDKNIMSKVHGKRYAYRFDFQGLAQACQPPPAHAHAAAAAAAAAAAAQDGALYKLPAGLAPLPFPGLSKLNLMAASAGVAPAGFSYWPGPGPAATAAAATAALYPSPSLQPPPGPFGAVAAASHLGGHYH
# In short: as §1
# [11] = biological target: ETV5 (Homo sapiens, UniProt P41161 1-510); details: protein: recombinant; tags: N-terminal GST; dsDNA, one strand shown
# Sequence of ETV5 (P41161 whole entry): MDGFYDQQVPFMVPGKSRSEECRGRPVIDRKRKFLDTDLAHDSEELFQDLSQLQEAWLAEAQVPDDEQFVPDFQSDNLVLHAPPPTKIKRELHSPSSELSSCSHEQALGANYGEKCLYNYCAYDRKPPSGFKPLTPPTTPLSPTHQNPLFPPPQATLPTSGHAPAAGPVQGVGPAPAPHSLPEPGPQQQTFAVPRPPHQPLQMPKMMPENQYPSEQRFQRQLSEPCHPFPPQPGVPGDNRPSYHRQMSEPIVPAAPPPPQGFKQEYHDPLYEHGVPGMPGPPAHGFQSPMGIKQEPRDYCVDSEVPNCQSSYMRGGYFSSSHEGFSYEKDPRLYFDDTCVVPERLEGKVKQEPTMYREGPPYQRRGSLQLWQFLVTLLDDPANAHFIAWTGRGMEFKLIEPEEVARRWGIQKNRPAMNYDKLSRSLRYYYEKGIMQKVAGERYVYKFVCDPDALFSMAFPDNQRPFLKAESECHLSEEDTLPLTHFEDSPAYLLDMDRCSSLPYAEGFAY
# In short: as §1
# [12] = biological target: HSF1 (Homo sapiens, UniProt Q00613 1-529); details: protein: recombinant; tags: N-terminal GST; chain copies: 3; dsDNA, one strand shown
# Sequence of HSF1 (Q00613 whole entry): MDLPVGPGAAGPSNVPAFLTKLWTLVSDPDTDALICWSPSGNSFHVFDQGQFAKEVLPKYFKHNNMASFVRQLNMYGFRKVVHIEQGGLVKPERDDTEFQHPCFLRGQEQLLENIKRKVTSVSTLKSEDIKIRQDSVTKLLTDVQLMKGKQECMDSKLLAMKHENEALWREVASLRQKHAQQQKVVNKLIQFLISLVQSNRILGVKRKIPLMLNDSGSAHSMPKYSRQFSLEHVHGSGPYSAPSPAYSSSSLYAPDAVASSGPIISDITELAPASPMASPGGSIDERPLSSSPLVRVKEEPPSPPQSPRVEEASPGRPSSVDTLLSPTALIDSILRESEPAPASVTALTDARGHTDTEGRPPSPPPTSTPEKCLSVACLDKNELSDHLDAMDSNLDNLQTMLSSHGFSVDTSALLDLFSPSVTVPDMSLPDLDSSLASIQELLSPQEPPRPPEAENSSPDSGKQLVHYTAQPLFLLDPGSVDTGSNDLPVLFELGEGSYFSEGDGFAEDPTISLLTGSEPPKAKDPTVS
# In short: as §1
# [13] = biological target: T8, SPIC (Homo sapiens, UniProt Q8N5J4 1-248); details: protein: recombinant; tags: N-terminal GST; dsDNA, one strand shown
# T8 sequence: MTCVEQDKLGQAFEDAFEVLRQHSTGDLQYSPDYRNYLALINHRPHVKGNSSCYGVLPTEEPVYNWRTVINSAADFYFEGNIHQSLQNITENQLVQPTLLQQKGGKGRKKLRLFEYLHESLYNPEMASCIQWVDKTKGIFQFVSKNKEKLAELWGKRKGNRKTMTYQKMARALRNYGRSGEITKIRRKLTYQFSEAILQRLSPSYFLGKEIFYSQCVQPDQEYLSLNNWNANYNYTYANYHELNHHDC
# In short: as §1
# [14] = biological target: ELF4 (Homo sapiens, UniProt Q99607 1-663); details: protein: recombinant; tags: N-terminal GST; dsDNA, one strand shown
# Sequence of ELF4 (Q99607 whole entry): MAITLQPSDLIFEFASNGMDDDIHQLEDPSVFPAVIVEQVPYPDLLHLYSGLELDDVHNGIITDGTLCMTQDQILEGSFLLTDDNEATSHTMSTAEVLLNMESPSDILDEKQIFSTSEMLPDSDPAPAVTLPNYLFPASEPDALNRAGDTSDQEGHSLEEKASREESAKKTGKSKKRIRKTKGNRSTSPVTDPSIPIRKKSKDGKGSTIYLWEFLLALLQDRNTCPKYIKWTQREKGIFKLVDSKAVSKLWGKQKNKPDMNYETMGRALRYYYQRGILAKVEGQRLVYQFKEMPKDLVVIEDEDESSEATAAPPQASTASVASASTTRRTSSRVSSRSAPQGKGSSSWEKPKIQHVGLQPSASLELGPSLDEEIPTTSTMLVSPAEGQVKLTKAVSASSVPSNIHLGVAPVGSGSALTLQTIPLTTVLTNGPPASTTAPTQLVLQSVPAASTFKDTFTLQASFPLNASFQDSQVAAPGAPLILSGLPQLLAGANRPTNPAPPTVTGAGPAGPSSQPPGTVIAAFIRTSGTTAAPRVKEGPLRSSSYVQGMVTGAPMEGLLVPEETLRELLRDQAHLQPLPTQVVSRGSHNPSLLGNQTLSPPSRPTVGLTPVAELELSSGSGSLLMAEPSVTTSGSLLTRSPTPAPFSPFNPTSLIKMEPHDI
# In short: as §1
# [15] = biological target: T9, ELK4 (Homo sapiens, UniProt P28324-2 1-405); details: protein: recombinant; tags: N-terminal GST; dsDNA, one strand shown
# T9 sequence: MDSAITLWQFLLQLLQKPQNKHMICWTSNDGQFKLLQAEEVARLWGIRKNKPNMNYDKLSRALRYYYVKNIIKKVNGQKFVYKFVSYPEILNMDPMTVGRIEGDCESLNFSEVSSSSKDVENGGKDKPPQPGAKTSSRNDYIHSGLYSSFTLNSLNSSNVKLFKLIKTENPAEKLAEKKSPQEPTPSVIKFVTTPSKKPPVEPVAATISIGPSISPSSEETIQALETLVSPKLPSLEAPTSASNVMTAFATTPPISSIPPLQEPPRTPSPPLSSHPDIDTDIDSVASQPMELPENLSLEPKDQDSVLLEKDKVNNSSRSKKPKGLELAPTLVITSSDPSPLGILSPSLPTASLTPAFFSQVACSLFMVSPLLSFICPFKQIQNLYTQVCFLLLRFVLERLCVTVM
# In short: as §1
# [16] = biological target: T10, ETV2 (Homo sapiens, UniProt O00321 1-342); details: protein: recombinant; tags: N-terminal GST; dsDNA, one strand shown
# T10 sequence: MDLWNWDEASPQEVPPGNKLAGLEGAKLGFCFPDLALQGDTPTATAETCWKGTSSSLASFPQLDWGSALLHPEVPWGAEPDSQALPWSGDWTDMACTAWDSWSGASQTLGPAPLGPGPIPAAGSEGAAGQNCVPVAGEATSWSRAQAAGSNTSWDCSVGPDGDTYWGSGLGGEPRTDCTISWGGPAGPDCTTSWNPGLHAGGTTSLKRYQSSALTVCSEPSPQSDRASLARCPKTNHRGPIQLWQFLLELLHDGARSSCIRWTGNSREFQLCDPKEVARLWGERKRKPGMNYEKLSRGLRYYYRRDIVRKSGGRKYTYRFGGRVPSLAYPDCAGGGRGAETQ
# In short: as §1
# [17] = biological target: T11, ELF3 (Homo sapiens, UniProt P78545 1-371); details: protein: recombinant; tags: N-terminal GST; dsDNA, one strand shown
# T11 sequence: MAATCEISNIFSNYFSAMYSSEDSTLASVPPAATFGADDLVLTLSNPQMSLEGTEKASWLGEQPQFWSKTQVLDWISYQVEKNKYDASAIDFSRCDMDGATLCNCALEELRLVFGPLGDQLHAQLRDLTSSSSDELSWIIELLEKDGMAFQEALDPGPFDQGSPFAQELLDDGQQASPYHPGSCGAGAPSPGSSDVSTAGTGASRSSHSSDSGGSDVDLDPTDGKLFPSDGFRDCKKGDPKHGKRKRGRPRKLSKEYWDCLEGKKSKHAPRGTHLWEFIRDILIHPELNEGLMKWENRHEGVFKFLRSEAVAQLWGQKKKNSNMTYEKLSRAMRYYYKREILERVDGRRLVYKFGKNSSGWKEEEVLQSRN
# In short: as §1
# [18] = biological target: CRX (Homo sapiens, UniProt O43186 1-299); details: protein: recombinant; tags: N-terminal GST; dsDNA, one strand shown
# Sequence of CRX (O43186 whole entry): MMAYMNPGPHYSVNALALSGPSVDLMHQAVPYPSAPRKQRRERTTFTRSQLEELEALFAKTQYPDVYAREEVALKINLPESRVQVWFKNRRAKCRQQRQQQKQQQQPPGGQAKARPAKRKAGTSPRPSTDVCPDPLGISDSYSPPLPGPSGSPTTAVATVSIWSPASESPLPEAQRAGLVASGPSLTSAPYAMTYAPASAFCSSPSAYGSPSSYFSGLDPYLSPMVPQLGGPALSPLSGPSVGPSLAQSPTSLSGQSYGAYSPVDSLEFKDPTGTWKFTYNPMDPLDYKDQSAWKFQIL
# In short: as §1
# [19] = biological target: ETV1 (Homo sapiens, UniProt P50549 1-477); details: protein: recombinant; tags: N-terminal GST; dsDNA, one strand shown
# Sequence of ETV1 (P50549 whole entry): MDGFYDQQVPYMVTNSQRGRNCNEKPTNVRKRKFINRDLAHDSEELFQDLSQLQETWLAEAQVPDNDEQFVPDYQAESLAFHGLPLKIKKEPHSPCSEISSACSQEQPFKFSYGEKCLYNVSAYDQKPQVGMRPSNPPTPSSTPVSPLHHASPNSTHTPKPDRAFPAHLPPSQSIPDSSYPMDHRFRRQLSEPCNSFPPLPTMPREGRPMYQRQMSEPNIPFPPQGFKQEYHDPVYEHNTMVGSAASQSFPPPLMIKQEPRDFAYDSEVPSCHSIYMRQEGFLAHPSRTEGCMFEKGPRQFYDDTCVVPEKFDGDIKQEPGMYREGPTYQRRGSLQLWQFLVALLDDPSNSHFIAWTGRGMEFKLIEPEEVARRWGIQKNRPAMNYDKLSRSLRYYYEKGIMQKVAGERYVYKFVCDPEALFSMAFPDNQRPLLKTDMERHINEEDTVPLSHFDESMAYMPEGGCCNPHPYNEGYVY
# In short: as §1
sequence,measurement,setting,value
TTCGTT,binding signal,[1],"1.33 fold enrichment (6-mer frequency, TF over GST control)"
same,binding signal,[2],"1.4 fold enrichment (6-mer frequency, TF over GST control)"
same,binding signal,[3],"1.33 fold enrichment (6-mer frequency, TF over GST control)"
same,binding signal,[4],"1.25 fold enrichment (6-mer frequency, TF over GST control)"
same,binding signal,[5],"1.32 fold enrichment (6-mer frequency, TF over GST control)"
same,binding signal,[6],"1.36 fold enrichment (6-mer frequency, TF over GST control)"
same,binding signal,[7],"1.29 fold enrichment (6-mer frequency, TF over GST control)"
same,binding signal,[8],"1.33 fold enrichment (6-mer frequency, TF over GST control)"
same,binding signal,[9],"1.24 fold enrichment (6-mer frequency, TF over GST control)"
same,binding signal,[10],"1.3 fold enrichment (6-mer frequency, TF over GST control)"
same,binding signal,[11],"1.4 fold enrichment (6-mer frequency, TF over GST control)"
same,binding signal,[12],"1.48 fold enrichment (6-mer frequency, TF over GST control)"
same,binding signal,[13],"1.32 fold enrichment (6-mer frequency, TF over GST control)"
same,binding signal,[14],"1.34 fold enrichment (6-mer frequency, TF over GST control)"
same,binding signal,[15],"1.37 fold enrichment (6-mer frequency, TF over GST control)"
same,binding signal,[16],"1.46 fold enrichment (6-mer frequency, TF over GST control)"
same,binding signal,[17],"1.38 fold enrichment (6-mer frequency, TF over GST control)"
same,binding signal,[18],"1.3 fold enrichment (6-mer frequency, TF over GST control)"
same,binding signal,[19],"1.39 fold enrichment (6-mer frequency, TF over GST control)"

# From PMC7862700, “An all-to-all approach to the identification of sequence-specific readers for epigenetic DNA modifications on cytosine”
